mcGAS RapidFire = inhibitors of mouse cGAS; recombinant mouse cGAS, cGAMP by RapidFire MS; inhibition, % at 12.5 µM; Q8C6L5; 130,000 compounds, 0.18% hits;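 active = inhibition of cGAS enzyme activity at or above 60%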;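 note: enzyme stimulated by 45 bp dsDNA with ATP and GTP substrates; cGAMP share of summed cGAMP plus half ATP and half GTP signals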
Target sequence (Q8C6L5 whole entry, looked up): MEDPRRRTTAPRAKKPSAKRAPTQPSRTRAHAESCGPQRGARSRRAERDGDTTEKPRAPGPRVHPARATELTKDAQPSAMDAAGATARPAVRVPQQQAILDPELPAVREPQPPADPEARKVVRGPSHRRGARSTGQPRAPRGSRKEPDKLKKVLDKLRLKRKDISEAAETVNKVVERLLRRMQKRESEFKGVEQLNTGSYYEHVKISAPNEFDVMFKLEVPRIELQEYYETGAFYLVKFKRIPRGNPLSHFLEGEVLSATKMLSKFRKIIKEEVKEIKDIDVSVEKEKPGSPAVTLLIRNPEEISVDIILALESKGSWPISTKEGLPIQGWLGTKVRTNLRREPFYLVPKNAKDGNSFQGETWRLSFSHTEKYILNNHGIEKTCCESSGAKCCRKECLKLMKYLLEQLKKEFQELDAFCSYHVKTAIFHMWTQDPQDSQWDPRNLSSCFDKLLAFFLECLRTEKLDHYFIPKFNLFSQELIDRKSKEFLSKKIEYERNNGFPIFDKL
A number is an active result; 0 = inactive. Only a selection was taken, and hits are over-represented in it overall.

SMILES	mcGAS RapidFire
CCOC(=O)c1[nH]nc(-c2ccc(C)cc2)c1C	0
O=C1NC(=S)SC1=Cc1cc(O)c(O)c(Cl)c1	97
O=C(NCC1CCCO1)Nc1cc(F)ccc1-n1cccn1 (centres undefined)	0
Cc1ccc(Cl)c2sc(N(CCN3CCOCC3)C(=O)c3cccs3)nc12	0
CC(C)c1nc(NC(=O)c2cn(Cc3cccs3)nn2)n[nH]1	0
OC(C#CC#CC(O)c1ccccc1)c1ccccc1 (centres undefined)	0
COCC(C)(C)NC(=O)CCN(C(=O)OC(C)(C)C)C(C)C	0
COc1cc(C=C2SC(=S)NC2=O)cc(OC)c1OC	0
O=C(c1n[nH]c(=O)c2ccccc12)N1CCN(S(=O)(=O)c2cccc(Cl)c2)CC1	87
O=C1Oc2ccccc2C2c3sc(=O)[nH]c3SCC12 (centres undefined)	91
COc1ccccc1N/C=C(/Br)C(=O)C(F)(F)F	0
O=C(O)c1ccc(Br)c(F)c1	0
COc1ccc(-c2ccc(C(=O)N3CCCC3)o2)c2cccnc12	86
COC(=O)C1C(=O)C2=C(CC1C)NC(C)=C(C(=O)OC1CCCC1)C2c1ccc(C)o1 (centres undefined)	0
Oc1c(Br)cc(C=NNc2ccccn2)cc1Br	74
CCOC(=O)c1[nH]nc2c1C(=O)N(CC)C2=O	62
CC1Sc2ccccc2N(Cc2ccc(F)c(Cl)c2)C1=O (centres undefined)	0
O=C(CCc1nc2ccccc2[nH]1)N1CCc2c(ncnc2N2CCOCC2)C1	0
O=c1c2ccccc2cnn1CN(Cc1ccccc1C(F)(F)F)C1CC1	0
COc1c(Cl)cc(C(=O)NCCn2cccc2)cc1Cl	0
COc1cc(C(=O)Nc2ccc(C)c(-c3nc(C)co3)c2)ccc1OC(C)C	0
CCCC1C(C#N)C(=N)SC(=N)C1C#N (centres undefined)	0
CCC(=O)NCc1cc(S(N)(=O)=O)ccc1OC	0
OC(COc1cccc(CN2CCSCC2)c1)CN1CCOCC1 (centres undefined)	0
CCOC(=O)C1=C(C)NC(=O)C(C#N)C1c1ccc([N+](=O)[O-])cc1 (centres undefined)	0
SMILES	mcGAS RapidFire
CC(C)c1nc(NC(=O)c2ccc(CNC(=O)C(C)(C)C)cc2)n[nH]1	77
CCN(C(=O)CSc1ccc(C(=O)N2CCCC2)cn1)c1ccccc1C	0
CCOC(=O)c1cccc2c1-c1ccccc1/C2=N/O	0
CC(C)CC1C(C#N)C(=N)SC(=N)C1C#N (centres undefined)	0
CCC1CN(Cc2nnc(-c3ccco3)o2)CCC(=O)N1Cc1ccccc1 (centres undefined)	0
CC(C(=O)Nc1ccc(Cl)cn1)N(C)CC(=O)Nc1c(Cl)cccc1Cl (centres undefined)	0
COC(=O)c1ccc2c(=O)[nH]c(/C(Cl)=C/c3sc(Cl)nc3Cl)nc2c1	0
CC(C)c1cc(-c2nnc3sc(-c4cccnc4)nn23)n[nH]1	0
O=c1c(N=Nc2cccc([N+](=O)[O-])c2)c(-c2ccccc2)[nH]n1-c1ccccc1	0
Cc1ccc(Cl)cc1Nc1ncccc1C(=O)N[C@@H](Cc1c[nH]c2ccccc12)C(N)=O	0
CCn1c(C2CCCN(C(=O)c3cc(-n4cccc4)ccc3O)C2)nn(C)c1=O (centres undefined)	0

Bioassay records as filed in PubChem BioAssay.
